What was measured:
[1] = test system: Human papillomavirus type 1a protein E7 (residues 44-93); test: HPV1a E7 fragment binders on microarrays, primary screen, biochemical, small-molecule microarray, residues 44-93, 635 nm fluorescence (AID 1108); conditions: small-molecule microarray binding, fluorescence 635 nm; higher = more signal;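 note: E7 fragment applied at 1 µg/mL in TBST for 1 h at 4 C; score combines spot fluorescence with its signal to noise ratio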
[2] = modulators of HCV replicon luciferase signal, primary screen, HCV replication inhibitor project, Huh7 cells, luciferase reporter (AID 1109); conditions: 48 h, higher = more signal;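 note: huh7 hepatoma cells harbouring a luciferase neomycin HCV replicon reporter; luciferase luminescence as measure of HCV replicon replication; test concentration not given here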
[3] = target: Left-right determination factor 2 (Homo sapiens) (UniProt O00292); test: LEFTY2 binders on small-molecule microarrays, primary screen, biochemical, small-molecule microarray, 635 nm fluorescence scan (AID 1110); conditions: LEFTY2 binding, higher = more signal
[4] = target: Calmodulin-1 (Homo sapiens) (UniProt P0DP23); test: CALM1 binders on microarrays, EGTA buffer, profiling panel, biochemical, small-molecule microarray, Cy5-labelled CALM1 (AID 1111); conditions: Cy5-CALM1 binding fluorescence, higher = more signal;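 note: labelled calmodulin applied in Tris saline Tween buffer holding calcium plus EGTA and DTT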
[5] = target: Calmodulin-1 (Homo sapiens) (UniProt P0DP23); test: calcium-bound CALM1 binders on microarrays, profiling panel, artefact control for SMM control-protein annotation, biochemical, small-molecule microarray, Cy5-labelled CALM1, plus calcium (AID 1112); conditions: Cy5-CALM1 binding fluorescence, higher = more signal;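 note: score merges spot fluorescence with signal to noise from triplicate slides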
[6] = small-molecule microarray binders of probe aWnt5a, primary screen, biochemical, biotinylated probe, 635/667 nm fluorescence (AID 1113); conditions: higher = more signal;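 note: score merges 667 nm fluorescence intensity with signal-to-noise per printed feature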
[7] = small-molecule microarray binders of probe aShh, primary screen, biochemical, biotinylated probe, 635/667 nm fluorescence (AID 1114); conditions: higher = more signal;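 note: probe is biotin-labelled aShh protein from a stem cell growth factor screen; measures binding of labelled protein to compounds printed on the slide; score merges feature fluorescence at 667 nm with signal-to-noise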
[8] = small-molecule microarray binders of probe aNog, primary screen, biochemical, biotinylated probe, 635/667 nm fluorescence (AID 1115); conditions: higher = more signal;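 note: probe is biotinylated aNog protein used at 0.15 µg/mL for 1 h at 4 C; z-score combines 667 nm fluorescence of each spot with its signal to noise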
[9] = target: Torsin-1A-interacting protein 1 (Homo sapiens) (UniProt Q5JTV8); test: LAP1 binders from COS7 cell lysate, primary screen, small-molecule microarray, 635/667 nm fluorescence (AID 1116); conditions: COS7-hLAP1 lysate binding, 635 nm fluorescence, higher = more signal
[10] = target: Alpha-bungarotoxin (Bungarus multicinctus) (UniProt P60615); test: alpha-bungarotoxin binders on microarray, profiling panel, artefact control for SMM control protein annotation, biochemical, small-molecule microarray, Alexa647 label, 635/667 nm fluorescence (AID 1117); conditions: alpha-BTX-A647 binding fluorescence, higher = more signal
Chain of Alpha-bungarotoxin (Bungarus multicinctus) (P60615 whole entry, looked up): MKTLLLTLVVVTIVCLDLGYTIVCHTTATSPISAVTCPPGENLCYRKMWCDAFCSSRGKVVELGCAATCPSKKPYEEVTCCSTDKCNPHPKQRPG

Chain of Torsin-1A-interacting protein 1 (Homo sapiens) (Q5JTV8 whole entry, looked up): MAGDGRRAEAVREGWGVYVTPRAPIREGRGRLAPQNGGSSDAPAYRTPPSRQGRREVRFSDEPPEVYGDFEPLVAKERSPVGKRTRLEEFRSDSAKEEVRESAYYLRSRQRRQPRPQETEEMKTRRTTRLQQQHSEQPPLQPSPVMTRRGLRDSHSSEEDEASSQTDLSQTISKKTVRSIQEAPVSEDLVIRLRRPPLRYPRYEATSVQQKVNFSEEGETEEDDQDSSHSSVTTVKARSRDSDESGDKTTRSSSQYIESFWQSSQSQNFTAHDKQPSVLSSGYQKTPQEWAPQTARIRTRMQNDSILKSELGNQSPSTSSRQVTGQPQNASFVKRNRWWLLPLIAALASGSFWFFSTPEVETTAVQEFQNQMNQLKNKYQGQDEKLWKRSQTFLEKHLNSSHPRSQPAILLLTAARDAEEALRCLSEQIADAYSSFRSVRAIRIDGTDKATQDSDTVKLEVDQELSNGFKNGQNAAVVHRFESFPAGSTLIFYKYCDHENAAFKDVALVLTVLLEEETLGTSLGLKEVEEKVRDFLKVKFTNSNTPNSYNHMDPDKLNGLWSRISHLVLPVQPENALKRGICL
Chain of Left-right determination factor 2 (Homo sapiens) (O00292 whole entry, looked up): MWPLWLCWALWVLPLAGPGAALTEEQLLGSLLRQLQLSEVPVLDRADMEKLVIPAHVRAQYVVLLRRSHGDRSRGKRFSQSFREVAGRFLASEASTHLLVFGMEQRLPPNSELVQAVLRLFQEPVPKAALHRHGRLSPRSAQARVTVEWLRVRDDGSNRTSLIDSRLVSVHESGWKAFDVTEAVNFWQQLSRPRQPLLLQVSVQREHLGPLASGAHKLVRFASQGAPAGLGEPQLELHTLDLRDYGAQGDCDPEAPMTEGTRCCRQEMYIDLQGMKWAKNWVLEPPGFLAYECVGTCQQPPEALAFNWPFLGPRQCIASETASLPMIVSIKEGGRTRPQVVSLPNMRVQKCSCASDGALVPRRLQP

Row | Compound | composite z-score [1] | z-score [2] | composite z-score [3] | composite z-score [4] | composite z-score [5] | composite z-score [6] | composite z-score [7] | composite z-score [8] | composite z-score [9] | composite z-score [10]
1 | C=CCC(OC(C)=O)[C@@H]1[C@@H](N(Cc2ccc(-c3ccccc3)cc2)C(=O)c2ccc(C)cc2)c2cc(OCCCO)ccc2N1C(=O)c1ccc(-c2ccccc2)cc1 (stereo not given in full) | -0.0852 | -0.13 | 0.181 | 0.218 | 1.22 | -0.101 | 0.0611 | 0.15 | 0.116 | 0.523
2 | Cc1ccc(S[C@]2(C(=O)O)CC(=O)N(Cc3ccccc3)[C@@H]2c2ccc(CO)cc2)cc1 | -0.323 | 0.764 | -1.29 | 0.321 | 0.965 | -0.172 | 0.046 | -0.0563 | -0.257 | -0.198
3 | CC(C)CNC(=O)[C@@]1(C)c2ccccc2C(=O)N(Cc2ccc(OC(F)(F)F)cc2)[C@H]1c1ccc(CO)cc1 | -1.2 | 0.173 | -1.22 | -0.381 | 0.787 | -0.147 | -0.0769 | 0.264 | 1.5 | -0.36
4 | CCOC(=O)C1=CC[C@@H](c2ccccc2)N(S(=O)(=O)c2ccc(C)cc2)[C@H]1C | 1.47 | -2.88 | 0.902 | 0.764 | 0.665 | 0.101 | -0.214 | 0.787 | 0.682 | 1.74
5 | COc1ccc(CCN2C(=O)[C@@]3(c4ccc([N+](=O)[O-])cc4)CC(=O)N(CC45CC6CC(CC(C6)C4)C5)[C@@H]3c3ccc(CO)cc32)cc1 | -0.047 | -0.673 | 0.16 | 0.207 | -0.474 | -0.0101 | -0.181 | -0.476 | 0.352 | 0.119
6 | CO[C@]12C=C(Br)[C@@H](C[C@@H]1c1ccccc1)[C@@]1(CO1)C2=O | -0.468 | -2.97 | 0.36 | -0.264 | -0.533 | -0.0125 | -0.0146 | 0.0256 | -0.161 | -0.3
7 | COC(=O)C1=C(C)N(Cc2ccccc2)c2c(C(=O)OC)c(C(=O)OC)c(C(=O)OC)c(=O)n2[C@@H]1c1ccccc1 | -0.316 | 0.0883 | 0.431 | 1.61 | 0.141 | -0.0806 | -0.221 | -0.0286 | 0.812 | 0.732
8 | CC(=O)Nc1ccc([C@H]2[C@H](C)CC[C@H]3C(=O)N4[C@@H](CC[C@@H](C)[C@@H]4c4ccc(NC(C)=O)cc4)C(=O)N32)cc1 | 0.946 | -0.288 | 0.72 | 0.184 | -0.346 | -0.176 | 0.168 | 0.33 | 0.424 | 0.884
9 | NC(=O)NCC#Cc1ccc2c(c1)[C@]1(C(=O)N2)[C@H](C(=O)N2CCCCCCC2)[C@H]2C(=O)O[C@H](c3ccccc3)[C@H](c3ccccc3)N2[C@@H]1c1ccccc1OCCO | 1.37 | -1.54 | 1.46 | 2.99 | 1.69 | 1.31 | 2.38 | 2.29 | 5.01 | 2.63
10 | CC(=O)NCCCC[C@@H]1NC(=O)[C@@H]2C[C@H](C(=O)NCc3ccc(F)cc3)[C@H](c3cccc(OCCO)c3)N2C1=O | 0.843 | -0.0901 | -0.0566 | -0.286 | 0.0377 | -0.0836 | 0.0469 | -0.183 | 0.436 | -0.86
11 | CCC1=C2CN(Cc3ccccc3Br)[C@@H]([C@@H](O)Cc3ccccc3)C2C=CCC1 (stereo not given in full) | 1.38 | -2.97 | 0.473 | 0.417 | -0.419 | -0.148 | -0.0709 | -0.278 | -0.131 | 0.616
12 | CO[C@H]1O[C@H](CO)[C@@H](OC(=O)Nc2ccc(Oc3ccccc3)cc2)[C@H](OC(=O)Nc2ccccc2-c2ccccc2)[C@H]1OC(=O)Nc1ccccc1-c1ccccc1 | 0.383 | -3.97 | 0.975 | 2.09 | -0.107 | 0.0676 | 0.11 | 0.786 | 1.77 | 2.98
13 | C=C(CCCC)C(=O)CC[C@@H](OC(C)=O)c1ccccc1OCCO | -1.03 | -3.42 | -0.941 | -0.923 | -1.13 | -0.154 | 0.0278 | -0.618 | -0.572 | -1.31
14 | C=CCC(OC(C)=O)[C@@H]1[C@@H](N(Cc2cccc3ccccc23)C(=O)Cc2ccc(F)cc2)c2cc(OCCCO)ccc2N1C(=O)Cc1ccc2ccccc2c1 (stereo not given in full) | -0.28 | 0.874 | -0.368 | -0.571 | 0.158 | -0.0179 | -0.326 | 0.0129 | -0.148 | 0.983
15 | C[C@H]1NC(=O)[C@@H](C)NC(=O)[C@@]23C(=O)N[C@@H](Cc4ccccc4)C2[C@H](C)[C@@]2(C)O[C@H]2C3/C=C/C/C=C\CNC1=O (stereo not given in full) | -0.569 | -0.175 | 0.182 | -0.809 | -1.32 | -0.0758 | -0.221 | -0.0684 | -0.485 | 0.393
16 | C=CC(=O)O[C@@H](Cc1ccccc1)[C@H]1C2C=CCCC=C2CN1Cc1cccc(Cl)c1 (stereo not given in full) | -2.98 | -1.08 | -0.195 | -0.82 | 0.484 | -0.148 | 0.0022 | -0.267 | -0.103 | -0.439
17 | CO[C@H]1COC(=O)[C@@H](C)COC(=O)[C@H](Cc2ccccc2)NC(=O)CC=C[C@H]1C | 0.334 | -0.082 | 0.726 | -1.69 | -1.8 | -0.135 | -0.143 | -0.454 | -0.115 | 0.0209

Reference: PubChem BioAssay
